Source: PubChem BioAssay (NCATS)
Inconclusive results are not listed. Where a call stands in place of a potency, no number is given. Calls of active or inactive are those of the source. The call rests on the fitted dose curve; in most records, active means well fitted inhibition curve with a large enough effect; inconclusive means small, poorly fitted or top-dose-only effect; inactive means no such curve, though single readings can be large or run the other way.
Potency means the concentration at half of the fitted maximal effect.

These compounds were tested against N-terminal Xaa-Pro-Lys N-methyltransferase 1 (Homo sapiens) (UniProt Q9BV86) (assay: qHTS Assay for Inhibitors of N-terminal methyltransferase 1 (NTMT1): LOPAC validation of the NTMT1 SAHH-coupled ThioGlo3 Assay (AID 1347143;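 further: SAH from peptide methylation measured as thiol fluorescence via SAHH coupling and ThioGlo3; nearly all actives have a fitted effect of over 70% in size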)). Conditions: recombinant NTMT1, SAHH-coupled ThioGlo3 fluorescence; series mostly up to 114 µM.
N-terminal Xaa-Pro-Lys N-methyltransferase 1 (Homo sapiens), sequence (Q9BV86 whole entry, looked up): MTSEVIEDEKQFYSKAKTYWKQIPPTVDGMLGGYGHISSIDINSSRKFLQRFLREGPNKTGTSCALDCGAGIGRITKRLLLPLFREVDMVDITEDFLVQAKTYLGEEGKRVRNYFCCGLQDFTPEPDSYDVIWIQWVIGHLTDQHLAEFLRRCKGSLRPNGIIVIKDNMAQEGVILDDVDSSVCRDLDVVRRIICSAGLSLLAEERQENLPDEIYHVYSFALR
Source text: Assay Submitter (PI): Rong Huang Ph.D, Purdue University, West Lafayette, IN 47907 The N-terminal methytransferase 1 is the first methyltransferase that methylates protein alpha-N-amines and plays an important role in regulating cell mitosis, chromatin interactions and DNA repair. It is observed to be over-expressed in various cancer patient tissues like malignant melanoma and colorectal cancer tissues. Knockdown of NTMT1 in cancer cells causes cell mitotic defects and enhances sensitivity to DNA damaging chemotherapeutics. […] These critical cellular processes in which NTMT1 is implicated, coupled with emerging links to cellular dysfunction, strengthen the inference that NTMT1 is a compelling novel anticancer target. Progress have been made in understanding the molecular properties of NTMT1 and the biological consequences of protein alpha-N-terminal methylation, but there are no specific small molecule probes available for NTMT1 to fully characterize its MTase activity. To address this unmet need, a panel of assay is created and established to enable quantitative high-throughput screening (qHTS) for novel, potent, and selective small molecule NTMT1 inhibitors. Two orthogonal qHTS that use different reagents (ThioGlo vs. MTaseGlo) are developed for primary robotic screening against the NCATS chemical library of more than 400,000 small molecules. Identified inhibitors are reacquired, validated, and further characterized. […] A pilot screen against the LOPAC library of 1280 compounds is carried out to assess performance of the optimized qHTS in 1536-well plate format. Early Translation Branch (ETB) National Center for Advancing Translational Sciences (NCATS) National Institute of Health (NIH)
Materials: NTMT1 enzyme, substrate SPKRIA, control peptide RCC1-6 is provided by the Huang laboratory. ThioGlo3 Assay: In brief, 125nM NTMT1 enzyme was dispensed into a 1536-well assay plate with Aurora Discovery BioRAPTR Flying Reagent Dispenser (FRD, Beckton-Dickenson). Compounds (at various concentration) or 1uM RCC1-6 (SPKRIA) control were transferred to the assay plate using the Kalypsys 1536-pintool apparatus. After 1 min of room temperature incubation, 1uL of substrate (100uM SAM, 10uM SAHH, 15uM ThioGlo3) was added to the wells bringing the final assay volume to 4uL. Initial (background) fluorescence readout (EX: 340nm, EM: 450nm) was then detected using the PerkinElmer ViewLux microplate imager and a final fluorescence readout was taken after 30 min of room temperature incubation. The data was normalized to the background fluorescence.
With `CC(C)NCC(O)c1ccc(NS(C)(=O)=O)cc1` (stereo not drawn) the Potency was “inactive”. `O=C(O)C1CCCN(CCC=C(c2ccccc2)c2ccccc2)C1` (stereo not drawn) was tested, and the Potency was “inactive”. In the case of `CCCCS(=N)(=O)CCC(N)C(=O)O` (stereo not drawn), the Potency was “inactive”. With `Nc1nc(N)c2nc(CNc3ccc(C(=O)NC(CCC(=O)O)C(=O)O)cc3)cnc2n1` (stereo not drawn) the Potency was 56.2 µM (active). `OCc1ccc(-c2nn(Cc3ccccc3)c3ccccc23)o1` was tested, and the Potency was 28.2 µM (active). With `CC1=C(C(=O)O)N2C(=O)[C@@H](NC(=O)C(N)c3ccccc3)[C@H]2SC1` (stereo partly drawn) the Potency was “inactive”. For `CNS(=O)(=O)CCc1ccc2[nH]cc(C3CCN(C)CC3)c2c1`, the Potency was “inactive”. `CC1CC2C3CCC4=CC(=O)C=C[C@]4(C)[C@@]3(F)[C@@H](O)C[C@]2(C)[C@@]1(O)C(=O)CO` (stereo partly drawn) was tested, and the Potency was “inactive”. `CCN1CCCC1CNC(=O)c1cc(S(N)(=O)=O)ccc1OC` (stereo not drawn) was tested, and the Potency was 56.2 µM (active). For `NC(=O)c1ccc2[nH]ccc2c1`, the Potency was “inactive”. In the case of `N[C@@H](Cc1ccc(O)c(O)c1)C(=O)O`, the Potency was 50.1 µM (active). For `COc1cc2nc(N3CCCN(C)CC3)nc(NC3CCN(Cc4ccccc4)CC3)c2cc1OC`, the Potency was “inactive”. For `NC(=O)c1cccc(N)c1`, the Potency was “inactive”.
